ELG1 genotox – inducers of genotoxicity in HEK293T ELG1-luciferase cells | actives 1.3% (n = 330,000) | HEK293T ELG1-luciferase reporter, luminescence, 16 h | AID 504466 | Potency, µM (highest dose often 46 µM), inactives show at the top dose activity change, positive = activation, actives largely listed as activators; note: % of control where 0% means no effect; nearly all actives have a fitted effect of over 60% in size
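DMSO vehicle served as control against compound-treated ELG1-luciferase HEK293T cells; exposure lasted 16 hr at 37 °C and 5% CO2, followed by ONE-Glo luminescence detection after 30 min.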
SMN2 splice up – increases expression of the SMN2 splice variant; HEK293 SMN2-luciferase splicing reporter, luminescence, 30-36 h; Potency, µM (highest dose often 46.1 µM), for inactives: top-dose activity change, positive = activation, usual class: activators; actives 2.8% (n = 210,000); AID 1458; note: % of control where 0% means no effect; nearly all actives have a fitted effect of over 55% in size
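HEK293 cells carry an SMN2 minigene-luciferase reporter in which exon 7 inclusion puts luciferase in frame. Cells were seeded at 2000 cells/well, attached for 10-12 hours, then exposed to compounds for 30-36 hours at 37C before ONE-Glo luminescence.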
Luc counter – blocks Kinase-Glo luciferase, a counter-screen artifact | AID 1379 | actives 0.28% (n = 200,000) | Potency, µM (doses to about 38.3 µM), without a hit: at the top dose activity change, negative = inhibition, usual class: inhibitors | Q27757 | Kinase-Glo luciferase, ATP luminescence, 8 min; note: % is set by controls: 0 for no effect and ±100 for the full control effect; nearly all actives have a fitted effect of over 60% in size
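Light output from Kinase-Glo luciferase with luciferin and 10 uM ATP in 50 mM imidazole pH 7.2, KCl, MgCl2, Tween 20, BSA; compound pin-delivered, 8-min ambient incubation, then luminescence read.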
NPC1 prom act – NPC1 promoter activation; Huh7 NPC1 promoter luciferase reporter, 24 h; Potency, µM (highest dose often 9.22 µM), for inactives: at the highest dose activation, hits mostly activators; actives 2.4% (n = 320,000); AID 485313; note: % of control where 0% means no effect; nearly all actives have a fitted effect of over 60% in size
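Readout is luciferase luminescence, reflecting NPC1 promoter activation in stably transfected Huh7 cells after 24 h compound exposure at 37 °C in reduced-serum medium with 10% FBS.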
FLuc modulator – firefly luciferase modulation, counter-screen for miR-21 project | P08659 | purified FLuc, Km substrates, luminescence inhibition | Potency, µM (titrated, usually from 57.5 µM), for the others: at the highest dose activity change, negative = inhibition, hits mostly inhibitors | actives 6.9% (n = 360,000);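 note: plate controls were vehicle for no effect and reference inhibitor for full effect; nearly all actives have a fitted effect of over 55% in size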
Target sequence (P08659 whole entry, looked up): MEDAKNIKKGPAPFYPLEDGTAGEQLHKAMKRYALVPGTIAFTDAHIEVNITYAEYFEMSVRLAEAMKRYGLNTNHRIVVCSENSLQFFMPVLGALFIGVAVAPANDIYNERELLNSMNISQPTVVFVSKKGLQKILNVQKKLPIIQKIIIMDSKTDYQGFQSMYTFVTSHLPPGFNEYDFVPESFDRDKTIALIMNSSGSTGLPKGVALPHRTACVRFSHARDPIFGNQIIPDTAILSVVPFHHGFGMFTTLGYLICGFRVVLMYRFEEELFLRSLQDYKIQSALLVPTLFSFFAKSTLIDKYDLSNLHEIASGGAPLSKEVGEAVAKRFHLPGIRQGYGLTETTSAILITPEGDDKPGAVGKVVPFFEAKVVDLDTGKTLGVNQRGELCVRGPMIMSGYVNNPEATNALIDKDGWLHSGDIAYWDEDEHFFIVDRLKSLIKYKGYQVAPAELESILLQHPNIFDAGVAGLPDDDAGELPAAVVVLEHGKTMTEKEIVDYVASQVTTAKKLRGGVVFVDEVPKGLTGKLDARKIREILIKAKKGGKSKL
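Purified P. pyralis luciferase (10nM final) with 10uM D-luciferin and 10uM ATP (Km levels) in 50mM Tris acetate pH 7.5, 10mM Mg acetate, 0.01% Tween-20, 0.05% BSA; qHTS 6-point titration, ~60 µM downward; luminescence read.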
Rab9 prom act – Rab9 promoter activation; Huh7 Rab9 promoter-luciferase reporter, luminescence, 24 h; Potency, µM (titrated, usually from 9.22 µM), for the others: at the highest dose activation, negative = inhibition, hits mostly activators; actives 2.8% (n = 320,000); AID 485297; note: % of control where 0% means no effect; nearly all actives have a fitted effect of over 60% in size
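Huh7 reporter line, Rab9 promoter upstream of luciferase. Compound exposure 24 h at 37 °C in reduced-serum medium with 10% FBS. Read-out: luminescence.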
* marks the source's active call; other numbers are inactive results; ? = inconclusive; . = not tested or not shown; [ ] = another dose, or the depositor's remark. Compounds with a hit are over-represented: about 7.5% of the library has one in this group of screens. Calls come from the whole dose curve; as a rule, active = well fitted curve in the direction sought with a large enough effect; inconclusive = small, poorly fitted or top-dose-only effect, or another doubt; inactive = no such curve, though single readings can be large; an effect the other way counts as inactive or inconclusive. Potency is the fitted concentration of half-maximal effect.

SMILES	ELG1 genotox	SMN2 splice up	Luc counter	NPC1 prom act	FLuc modulator	Rab9 prom act
C/C(=N/NS(=O)(=O)c1ccc(Cl)cc1)c1cccc(NC(=O)c2ccc(Cl)cc2Cl)c1	0%	8%	-2%	0%	17µM*	4%
CC1CCc2c(sc(NC(=O)Cn3nc(C(=O)O)c4ccccc4c3=O)c2C#N)C1 (stereo unspecified)	5%	.	.	12%	12µM*	-5%
Cc1ccc(Oc2ccc3c(c2)C(=O)N(c2ccc(S(=O)(=O)Nc4nccs4)cc2)C3=O)cc1	-2%	-15%	-1%	-5%	19µM*	-5%
O=C(CSc1ccccc1)Nc1ccc2c(c1)OCCO2	1.6µM*	.	.	0.89µM*	2.4µM*	0.63µM*
COc1ccc(NC(=O)c2ccc3nc(-c4ccccc4)c(-c4ccccc4)nc3c2)c(OC)c1	13%	-11%	3%	2%	6%	-2%
CCc1cc2c(SCC(=O)c3ccccc3)ncnc2s1	?	8.9µM*	-3%	20%	?	2%
CC(C)NS(=O)(=O)c1ccc(OCC(=O)N(C)Cc2ccccc2)cc1	3%	-10%	-1%	-1%	1%	0%
N/C(=N\OC(=O)CSc1ccccc1)c1ccc([N+](=O)[O-])cc1	?	?	1%	12%	19µM*	13%
O=C(/C=C\c1ccccc1OC(=O)c1ccccc1F)c1cc2ccccc2o1	16µM*	-117%	-2%	?	2.1µM*	?
Cc1cc(/C=N/Nc2nc(N)ncc2[N+](=O)[O-])c(C)n1-c1cccc(C(F)(F)F)c1	?	.	.	0.89µM*	1.5µM*	0.45µM*
COc1ccc(CCNC(=O)c2ccc3c(c2)OCO3)cc1	15%	.	.	23%	?	?
CCCCCC(=O)Nc1ccc(C2C(=O)c3ccccc3C2=O)cc1	?	.	.	2.8µM*	2.7µM*	2.2µM*
O=C1CCC(/C=C/c2ccccc2)=NN1	16%	11%	-6%	-15%	-13%	9%
Cc1ccc(C)c(NC(=O)c2ccc3c(=O)n4c(nc3c2)CCC4)c1	17%	.	.	?	15µM*	?
CC(C)CC1(C(=O)NCC2CC2)C=CCN1C(=O)c1ccccc1 (stereo unspecified)	.	13µM*	-18%	.	.	.
Cc1ccc(Nc2nc3c(c(=O)[nH]c(=O)n3C)n2Cc2ccc(F)cc2)cc1	12%	20%	-1%	0%	-14%	-1%
CC(=O)Nc1ccc(N=Cc2c(O)c3ccccc3oc2=O)cc1	0%	.	.	-4%	?	-4%
O=C1CCCC/C1=C\Nc1ccc(C(=O)O)c(O)c1	16%	.	.	29%	11µM*	?
Cc1ccc(-c2nc3ccccc3s2)cc1NC(=S)NC(=O)c1ccccc1	?	-6%	-9%	12%	9.5µM*	12%
COCCNC(=O)C1CCCN(S(=O)(=O)c2ccc3c(ccn3C)c2)C1 (stereo unspecified)	.	.	.	.	0%	.
COc1cccc(NC(=O)c2cnn(-c3ccccc3)c2C)c1	1.8µM*	.	.	?	1.5µM*	13µM*
O=C(CSc1nc(-c2ccccc2)ns1)N1CCOCC1	23µM*	.	-3%	2.5µM*	?	2.8µM*
Cc1cccc(C(=O)Nc2cc3nn(-c4ccc(C(C)C)cc4)nc3cc2C)c1	.	9%	.	.	2.1µM*	.
CN1CCC[C@H]1CCNC(=O)c1c(-c2ccsc2)sc2ccccc12	0%	.	.	.	.	.
Oc1[nH]c2ccccc2c1N=Nc1nncc2ccccc12	7%	.	.	?	7.6µM*	3.5µM*
SMILES	ELG1 genotox	SMN2 splice up	Luc counter	NPC1 prom act	FLuc modulator	Rab9 prom act
CC(/C=C/c1ccccc1F)=N\NC(=O)c1ccccc1	?	16µM*	-1%	?	17µM*	3.2µM*
Cc1ccc(NC(=O)c2c(C)oc3ccc(O)c(CN4CCN(Cc5ccccc5)CC4)c23)cc1	.	-16%	.	.	-3%	.
Cn1c2c(c3ccccc31)CCN1CCC[C@]21c1ccccc1	-6%	.	.	-9%	0%	-7%
CC/C(=C(/c1ccccc1)c1ccc(OCCN(C)C)cc1)c1ccccc1	.	.	2%[39.9 µM]	.	.	.
COc1ccc(-c2noc(CN3CCCC(OCc4ccccn4)C3)n2)cc1 (stereo unspecified)	-5%	.	.	-1%	-17%	9%
O=[N+]([O-])c1ccccc1OCCCn1cnc2ccccc21	?	11µM*	0%	2.8µM*	5.4µM*	2µM*
CCN(C(=O)COC(=O)c1cc(OC)ccc1Br)C1CCS(=O)(=O)C1 (stereo unspecified)	1%	.	.	.	.	.
O=C(Nc1ccc2c(c1)OCCO2)c1ccc(Cl)cc1Cl	?	.	.	0.45µM*	1.2µM*	0.28µM*
CCOc1ccc(NC(=S)N2CCN(S(C)(=O)=O)CC2)cc1	4%	.	.	-6%	2%	1%
COc1cccc(C(=O)NCc2ccc(-c3nc4ccccc4s3)cc2)c1	21µM*	?	-4%	10%	2.7µM*	?
Cc1ccc(CN2CC(C(=O)N3CC(C)CC(C)C3)CC2=O)cc1 (stereo unspecified)	-2%	.	.	-3%	0%	1%
Cc1ccc(CNC(=O)c2ccc(Cn3c(=O)c4ccccc4n(CC(=O)Nc4ccc(C)cc4C)c3=O)cc2)cc1	.	7%	.	.	2%	.
CCOc1ccc(-c2cc(C(=O)NCCCn3ccnc3)c3ccccc3n2)cc1	-8%	21%	-7%	11%	6µM*	19%
CC(=O)c1cccc2c(O)c(C3=Nc4ccccc4C3=O)[nH]c12	?	0.56µM*	?	2.8µM*	3.4µM*	0.63µM*
CN(C)C(=O)c1ccc(NC(=O)c2cncc(Br)c2)cc1	-4%	?	-20%	17%	?	22%
O=C(Nc1ccc2c(c1)OCO2)c1cc(-c2ccc(O)cc2)on1	?	.	.	3.5µM*	?	?
O=C(CSc1nc2ccccc2nc1SCC(=O)N1CCOCC1)N1CCOCC1	-7%	1%	0%	-1%	-2%	-2%
Cc1ccc(C(=O)COC(=O)C(C)N2C(=O)C3C4C=CC(C4)C3C2=O)cc1 (stereo unspecified)	1%	-5%	2%	8%	?	-4%
Cn1ccnc1SCC(=O)c1ccc2ccccc2c1	?	?	-7%	2.2µM*	8.5µM*	1µM*
CC(=O)Nc1cccc(/C(C)=N/NC(=O)c2ccc(Cl)cc2Cl)c1	-1%	-26%	-2%	3%	19µM*	-6%
Cc1ccc(S(=O)(=O)N2CCC(C(=O)O)(c3ccccc3)CC2)cc1	.	11%[9.22 µM]	-7%[7.66 µM]	.	.	.
Cc1ccc(CNC(=O)CCNC(=O)c2ccc([N+](=O)[O-])cc2)cc1	-3%	.	.	.	.	.
COC(=O)CC(=O)CSc1nc2c(cc1C#N)CCCCC2	?	?	3%	22%	5.4µM*	?
CCOC(=O)N1N=C(c2ccccc2)CC1(O)C(F)(F)F (stereo unspecified)	?	?	-7%	3.5µM*	13µM*	2.2µM*
